PubChem BioAssay (Tox21)
Results filed as inconclusive are left out. The source made the active and inactive calls. Unless noted, the call rests on the fitted dose curve; in most records, active means well fitted curve in the direction sought with a large enough effect in the repeat runs; inconclusive means weak or mixed curves; inactive means no such curve, though single readings can be large; an effect the other way counts as inactive or inconclusive.

Legend:
[1] = qHTS assay to identify small molecule antagonists of the estrogen receptor beta (ER-beta) signaling pathway - cell viability counter screen (AID 1259382);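 further: HEK293T cells carrying ER-beta-UAS-bla reporter stimulated with estradiol; series mostly up to about 92 µM; nearly all actives have a fitted effect of over 55% in size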
In short: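 ER-beta-UAS-bla HEK293T cells in 2% charcoal-stripped FBS medium, treated with compound plus 1 nM 17-beta-estradiol for 16 h at 37C. Viability read by CellTiter-Glo luminescence after 30 min at room temperature in the same wells.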

[2] = target: Estrogen receptor (Homo sapiens) (UniProt P03372); experiment: qHTS assay to identify small molecule agonists of the estrogen receptor alpha (ER-alpha) signaling pathway in the presence of an antagonist (AID 1259383; calls by dose curve; further: top concentration of the series differs between compounds; nearly all actives have a fitted effect of over 15% in size)
In short: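 VM7Luc4E2 cells express endogenous full-length ER-alpha with an ERE-luciferase reporter and were hormone-deprived for 5 days. Compounds at 15 concentrations were added with 10.0nM ICI-182,780 for 22hr at 37C. Luminescence was read with ONE-Glo.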

[3] = qHTS assay to identify small molecule agonists or antagonists of the thyroid stimulating hormone receptor (TSHR) signaling pathway - wild type cell line counter screen (AID 1259384; calls by dose curve)
In short: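 Counter screen in untransfected Hek293: compounds (15-point titration, triplicate) plus phosphodiesterase inhibitor Ro20-1724 added after 18 h plating; 30 min RT. Intracellular cAMP via competitive d2/cryptate immunoassay, 1 h incubation.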

[4] = target: Thyrotropin receptor (Homo sapiens) (UniProt P16473); experiment: qHTS assay to identify small molecule antagonists of the thyroid stimulating hormone receptor (TSHR) signaling pathway (AID 1259385; calls by dose curve; further: nearly all actives have a fitted effect of over 20% in size)
In short: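 Antagonist mode: compound-treated TSHR-expressing HEK293 cells were stimulated with 1.5 ng/mL TSH (final) in presence of Ro20-1724 for 30 min at RT. HTRF cAMP detection after 1 h; each compound tested at 15 concentrations, triplicate.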

[5] = qHTS assay to identify small molecule agonists of the estrogen receptor alpha (ER-alpha) signaling pathway in the presence of an antagonist - cell viability counter screen (AID 1259386);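 further: series mostly up to about 92 µM; cells exposed to compounds for 22 h at 37 °C before the viability read; nearly all actives have a fitted effect of over 30% in size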
In short: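 Cell viability in VM7Luc4E2 cells (endogenous full-length ER-alpha) measured by CellTiter-Fluor fluorescence in the same wells as the luciferase screen. Cells pre-cultured 5 days in charcoal-stripped serum, then treated 22 h with compounds at 15 concentrations plus 10.0nM ICI-182,780.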

[6] = target: Progesterone receptor (Homo sapiens) (UniProt P06401); experiment: qHTS assay to identify small molecule agonists of the progesterone receptor (PR) signaling pathway (AID 1346784; calls by dose curve; further: nearly all actives have a fitted effect of over 30% in size)
In short: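 Compounds were tested for PR agonism in HEK 293T cells bearing a beta-lactamase gene under UAS control. Treatment lasted 16 hr at 37C; signal came from fluorescence of a FRET substrate.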

[7] = target: Progesterone receptor (Homo sapiens) (UniProt P06401); experiment: qHTS assay to identify small molecule antagonists of the progesterone receptor (PR) signaling pathway (AID 1346795; active means well fitted inhibition curve with a large enough effect in the signal ratio in the repeat runs, not every such curve was filed as active; the % refers to the signal ratio)
In short: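 In HEK293T cells bearing the PR-UAS-bla reporter, compound effects on promegestone-driven (1 nM) beta-lactamase expression are assessed after 16 hr using a fluorescent FRET substrate incubated 2 hr at room temperature.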

[8] = qHTS assay to identify small molecule antagonists of the progesterone receptor (PR) signaling pathway - cell viability counter screen (AID 1346798); further: series mostly up to about 92 µM; nearly all actives have a fitted effect of over 50% in size
In short: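 Following a 4 hr attachment, PR-UAS-bla HEK293T cells in charcoal-stripped FBS medium were exposed to compounds with R5020 for 16 hr; CellTiter-Glo was added and luminescence read after 30 min at room temperature.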

[9] = qHTS assay to identify small molecule agonists of the progesterone receptor (PR) signaling pathway - cell viability counter screen (AID 1346799; calls by dose curve; further: nearly all actives have a fitted effect of over 45% in size)
In short: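 Here, 3,000 PR-UAS-bla HEK293T cells per well were treated with compounds for 16 hr after a 6 hr preincubation at 37C and 5% CO2; cell viability is the CellTiter-Glo luminescence signal.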

[10] = qHTS assay to identify small molecule antagonists of the TGF-beta/Smad signaling pathway - cell viability counter screen (AID 1346824); further: nearly all actives have a fitted effect of over 50% in size
In short: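 Cytotoxicity counter-screen run in the same wells as the beta-lactamase Smad reporter read: CellTiter-Glo luminescence after 30 min at room temperature. HEK 293T SBE-bla cells had 5 hr compound exposure at 37 C with TGF-beta1 (0.25 ng/mL stock).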

[11] = qHTS assay to identify small molecule agonists of the TGF-beta/Smad signaling pathway - cell viability counter screen (AID 1346829); further: top concentration of the series differs between compounds; nearly all actives have a fitted effect of over 45% in size
In short: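 HEK 293T SBE-bla line, 5 hr compound exposure at 37 C, multiplexed CellTiter-Glo viability read by luminescence.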

[12] = qHTS assay to identify small molecule agonists of the TGF-beta/Smad signaling pathway (AID 1346859; active means well fitted activation curve with a large enough effect in the signal ratio in the repeat runs, not every such curve was filed as active; the % refers to the signal ratio; further: series mostly up to about 77 µM)
In short: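 Each well held 4,000 SBE-bla HEK 293T cells incubated overnight before compound addition; 5 hr later the cleavable FRET substrate went on for 2 hr at room temperature, and fluorescence was read at two emissions.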

[13] = target: Thyrotropin-releasing hormone receptor (Homo sapiens) (UniProt P34981); experiment: qHTS assay to identify small molecule antagonists of the thyrotropin-releasing hormone receptor (TRHR) signaling pathway (AID 1346877; active means well fitted inhibition curve with a large enough effect in the repeat runs, not every such curve was filed as active; further: series mostly up to about 51 µM)
In short: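 TRHR-expressing HEK293 cells loaded with calcium dye for 2 h at 37 C; compounds pre-incubated 5 min at room temperature before TRH challenge at 1 nM final. Intracellular calcium fluorescence read kinetically for 3 min; 15 concentrations in triplicate.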

[14] = target: Thyrotropin-releasing hormone receptor (Homo sapiens) (UniProt P34981); experiment: qHTS assay to identify small molecule agonists of the thyrotropin-releasing hormone receptor (TRHR) signaling pathway (AID 1346891; calls by dose curve; further: series mostly up to about 58 µM)
In short: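 Screening of agonists relied on calcium signalling in HEK293 cells expressing human TRHR: dye loading 2 h at 37 °C preceded compound addition and a 3-min fluorescence time course.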

[15] = Human pregnane X receptor (PXR) small molecule agonists, qHTS cell viability counter screen (AID 1346977); further: nearly all actives have a fitted effect of over 50% in size
In short: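 Tox21 qHTS format; PXR-Luc HepG2, 2,000/well, charcoal-stripped FBS 5%. Cpd exposure 24hr. Read: CellTiter-Fluor fluorescence, multiplexed with luciferase.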

[16] = Caspase-3/7 induction in HepG2 cells by small molecules, qHTS assay (AID 1346978); further: nearly all actives have a fitted effect of over 15% in size
In short: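 Caspase-3/7 induction was measured by Caspase-Glo 3/7 luminescence (30 min, room temperature) after a 17 hr compound exposure of wild-type HepG2 cells seeded at 2,000 per well and pre-incubated 5 hr.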

[17] = Caspase-3/7 induction in CHO-K1 cells by small molecules, qHTS cell viability counter screen (AID 1346979); further: nearly all actives have a fitted effect of over 35% in size
In short: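 CellTiter-Fluor viability check, qHTS format: wild-type CHO-K1, 16hr compound treatment, 1hr reagent incubation, fluorescence read.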

[18] = Caspase-3/7 induction in CHO-K1 cells by small molecules, qHTS assay (AID 1346980); further: nearly all actives have a fitted effect of over 15% in size
In short: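 Luminescent Caspase-Glo 3/7 read (30min, room temperature) quantified apoptosis induction. Cells were wild-type CHO-K1, treated with compound for 17hr at 37 C and 5% CO2.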

[19] = Caspase-3/7 induction in HepG2 cells by small molecules, qHTS cell viability counter screen (AID 1346981); further: series mostly up to about 92 µM; nearly all actives have a fitted effect of over 30% in size
In short: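 Wild-type HepG2 cells, 2,000/well, settled 5 hr at 37 C, 5% CO2 before compound addition. Viability read by CellTiter-Fluor fluorescence, reagent added after 16 hr compound exposure, then 1 hr at 37C, in the same wells as the caspase read.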

[20] = target: Nuclear receptor subfamily 1 group I member 2 (Homo sapiens) (UniProt O75469); experiment: Human pregnane X receptor (PXR) small molecule agonists, qHTS assay (AID 1346982); further: nearly all actives have a fitted effect of over 35% in size
In short: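 PXR-Luc HepG2 reporter cells (CYP3A4-driven luciferase) in 5% charcoal-stripped FBS medium, plated 5 h before compound addition, then treated 24 h at 37C. Luciferase read by ONE-Glo luminescence after 30 min at room temperature.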

Measured: Potency

Chain of Thyrotropin-releasing hormone receptor (Homo sapiens) (P34981 whole entry, looked up): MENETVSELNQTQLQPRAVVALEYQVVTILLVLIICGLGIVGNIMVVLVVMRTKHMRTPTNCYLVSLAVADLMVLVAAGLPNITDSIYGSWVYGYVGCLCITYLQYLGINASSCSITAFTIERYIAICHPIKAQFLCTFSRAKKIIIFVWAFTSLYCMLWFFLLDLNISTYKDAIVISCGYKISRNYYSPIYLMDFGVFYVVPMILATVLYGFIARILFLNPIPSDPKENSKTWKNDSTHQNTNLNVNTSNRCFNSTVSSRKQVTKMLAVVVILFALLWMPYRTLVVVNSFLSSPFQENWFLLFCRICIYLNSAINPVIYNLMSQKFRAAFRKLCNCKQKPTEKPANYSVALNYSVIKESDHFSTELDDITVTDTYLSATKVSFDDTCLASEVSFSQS
Chain of Thyrotropin receptor (Homo sapiens) (P16473 whole entry, looked up): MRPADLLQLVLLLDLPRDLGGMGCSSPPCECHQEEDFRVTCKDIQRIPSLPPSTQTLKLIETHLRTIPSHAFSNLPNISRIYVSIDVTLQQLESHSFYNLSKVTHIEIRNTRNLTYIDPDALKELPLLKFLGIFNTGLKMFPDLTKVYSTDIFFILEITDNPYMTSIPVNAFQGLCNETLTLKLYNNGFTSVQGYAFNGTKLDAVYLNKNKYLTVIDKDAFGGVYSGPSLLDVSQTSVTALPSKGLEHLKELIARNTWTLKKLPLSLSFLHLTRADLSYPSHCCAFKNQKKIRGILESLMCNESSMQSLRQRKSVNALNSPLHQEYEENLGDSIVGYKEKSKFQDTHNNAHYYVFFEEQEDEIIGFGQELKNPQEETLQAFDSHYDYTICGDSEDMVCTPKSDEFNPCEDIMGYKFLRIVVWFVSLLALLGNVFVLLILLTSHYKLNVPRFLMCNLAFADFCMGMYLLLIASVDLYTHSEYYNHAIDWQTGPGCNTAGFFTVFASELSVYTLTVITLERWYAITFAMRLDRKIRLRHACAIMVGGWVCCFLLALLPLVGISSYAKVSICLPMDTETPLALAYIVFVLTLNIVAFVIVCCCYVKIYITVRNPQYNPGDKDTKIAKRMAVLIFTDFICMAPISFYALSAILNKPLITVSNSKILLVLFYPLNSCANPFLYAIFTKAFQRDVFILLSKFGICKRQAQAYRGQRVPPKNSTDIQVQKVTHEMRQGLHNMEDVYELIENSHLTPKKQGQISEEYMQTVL
Chain of Nuclear receptor subfamily 1 group I member 2 (Homo sapiens) (O75469 whole entry, looked up): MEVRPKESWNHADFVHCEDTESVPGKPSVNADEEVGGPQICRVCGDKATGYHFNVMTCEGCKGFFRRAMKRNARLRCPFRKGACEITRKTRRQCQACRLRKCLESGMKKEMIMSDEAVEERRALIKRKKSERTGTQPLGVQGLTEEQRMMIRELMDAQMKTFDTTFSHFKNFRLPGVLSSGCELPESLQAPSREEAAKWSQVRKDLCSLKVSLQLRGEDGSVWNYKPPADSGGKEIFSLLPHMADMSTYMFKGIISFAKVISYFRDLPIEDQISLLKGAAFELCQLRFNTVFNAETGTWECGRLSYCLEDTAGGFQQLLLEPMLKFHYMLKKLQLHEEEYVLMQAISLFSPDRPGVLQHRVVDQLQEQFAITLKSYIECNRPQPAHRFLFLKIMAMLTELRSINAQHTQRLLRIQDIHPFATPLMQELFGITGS
Chain of Estrogen receptor (Homo sapiens) (P03372 whole entry, looked up): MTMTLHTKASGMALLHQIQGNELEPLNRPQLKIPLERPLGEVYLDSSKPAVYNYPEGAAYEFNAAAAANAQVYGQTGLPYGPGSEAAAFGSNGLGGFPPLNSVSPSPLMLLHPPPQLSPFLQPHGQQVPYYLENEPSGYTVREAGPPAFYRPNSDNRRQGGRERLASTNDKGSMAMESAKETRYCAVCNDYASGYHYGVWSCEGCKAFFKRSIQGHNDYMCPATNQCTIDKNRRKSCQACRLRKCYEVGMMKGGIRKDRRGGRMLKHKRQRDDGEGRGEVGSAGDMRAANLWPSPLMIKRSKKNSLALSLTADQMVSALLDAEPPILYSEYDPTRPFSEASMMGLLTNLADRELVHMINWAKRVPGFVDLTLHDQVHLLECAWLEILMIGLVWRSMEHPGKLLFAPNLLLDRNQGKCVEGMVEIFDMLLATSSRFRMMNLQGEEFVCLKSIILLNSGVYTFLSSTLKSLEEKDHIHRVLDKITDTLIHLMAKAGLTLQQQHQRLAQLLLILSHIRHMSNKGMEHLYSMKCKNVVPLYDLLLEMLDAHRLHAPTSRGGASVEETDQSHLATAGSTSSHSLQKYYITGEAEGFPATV
Chain of Progesterone receptor (Homo sapiens) (P06401 whole entry, looked up): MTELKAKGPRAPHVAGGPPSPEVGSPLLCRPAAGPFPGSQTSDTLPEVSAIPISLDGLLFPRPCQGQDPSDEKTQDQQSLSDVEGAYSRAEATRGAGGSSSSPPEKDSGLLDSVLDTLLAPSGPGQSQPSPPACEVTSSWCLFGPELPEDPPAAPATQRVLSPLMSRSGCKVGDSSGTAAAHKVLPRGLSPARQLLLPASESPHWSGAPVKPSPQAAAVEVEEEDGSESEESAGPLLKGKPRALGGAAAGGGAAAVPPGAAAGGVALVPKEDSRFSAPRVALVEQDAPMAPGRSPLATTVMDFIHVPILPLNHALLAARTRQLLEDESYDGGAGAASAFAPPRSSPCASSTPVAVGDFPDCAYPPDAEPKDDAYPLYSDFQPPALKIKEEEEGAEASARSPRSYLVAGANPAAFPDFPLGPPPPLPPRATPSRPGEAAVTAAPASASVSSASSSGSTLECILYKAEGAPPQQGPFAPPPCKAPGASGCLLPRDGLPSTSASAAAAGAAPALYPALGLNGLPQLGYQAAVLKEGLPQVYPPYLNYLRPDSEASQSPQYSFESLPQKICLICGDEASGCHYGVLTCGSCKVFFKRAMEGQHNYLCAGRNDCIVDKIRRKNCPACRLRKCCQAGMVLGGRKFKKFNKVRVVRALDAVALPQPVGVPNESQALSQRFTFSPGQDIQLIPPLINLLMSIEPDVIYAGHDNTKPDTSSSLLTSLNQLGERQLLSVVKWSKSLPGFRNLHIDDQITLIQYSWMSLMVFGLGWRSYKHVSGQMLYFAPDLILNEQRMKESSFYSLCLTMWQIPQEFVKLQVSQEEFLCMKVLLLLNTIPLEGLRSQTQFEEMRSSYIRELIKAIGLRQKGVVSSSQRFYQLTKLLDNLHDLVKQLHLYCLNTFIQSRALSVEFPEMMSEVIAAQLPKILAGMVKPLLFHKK

CC1(C)[C@H](C(=O)OCc2cccc(Oc3ccccc3)c2)[C@@H]1C=C(Cl)Cl
inactive: all assays above

CCCC(C)C=O (centres undefined)
inactive: all assays above

C/C=C/C(=O)C1=C(C)C=CCC1(C)C
not listed: [20]
inactive: all other assays above

Cc1ccc2n[nH]nc2c1
not listed: [13]
inactive: all other assays above

CCOc1nc(F)cc2nc(S(=O)(=O)Nc3c(Cl)cccc3C(=O)OC)nn12
not listed: [13] | [14]
inactive: all other assays above

Clc1ccc2c(Cl)ccnc2c1
not listed: [13] | [14] | [20]
inactive: all other assays above

Cn1c(=O)[nH]c2ncn(C)c2c1=O
inactive: all assays above

C1CCSC1
not listed: [13] | [14] | [17]
inactive: all other assays above

C=C1CC[C@H]2O[C@]2(C)CC[C@@H]2[C@@H]1CC2(C)C
not listed: [13] | [14]
inactive: all other assays above

C=C(C)CCO
not listed: [14] | [19]
inactive: all other assays above

Cc1ccc(C2OC[C@@H]3OC(c4ccc(C)cc4)O[C@H]([C@H](O)CO)[C@@H]3O2)cc1 (some centres undefined)
not listed: [17] | [20]
inactive: all other assays above

[Cl][Sc]([Cl])[Cl]
not listed: [13] | [14]
inactive: all other assays above

CCCCCCCCCCCCCCCCC(C(=O)O)C(O)(CC(=O)O)C(=O)O (centres undefined)
not listed: [20]
inactive: all other assays above

CCOC(=O)OC(=O)OCC
not listed: [17] | [19]
inactive: all other assays above
